Source: the supplement of paper PMC11732987, “Enantioselective OTUD7B fragment discovery through chemoproteomics screening and high-throughput optimisation” (Communications Chemistry, 2025)

How the values were obtained:
Experiment in all cases: log2 ratio of Biotin-Ahx-Ub-VS probe labelling (fragment/DMSO); higher = less target engagement (more negative = stronger competition), active = hit call of the paper (q ≤ 0.05, log2 ratio ≤ -1)
Conditions in all cases: compound concentration: 200 uM; treatment time: 3 h
[1] = molecular target: USP34 (UniProt Q70CQ2)
Sequence of USP34 (Q70CQ2 whole entry, the tested form may be a part): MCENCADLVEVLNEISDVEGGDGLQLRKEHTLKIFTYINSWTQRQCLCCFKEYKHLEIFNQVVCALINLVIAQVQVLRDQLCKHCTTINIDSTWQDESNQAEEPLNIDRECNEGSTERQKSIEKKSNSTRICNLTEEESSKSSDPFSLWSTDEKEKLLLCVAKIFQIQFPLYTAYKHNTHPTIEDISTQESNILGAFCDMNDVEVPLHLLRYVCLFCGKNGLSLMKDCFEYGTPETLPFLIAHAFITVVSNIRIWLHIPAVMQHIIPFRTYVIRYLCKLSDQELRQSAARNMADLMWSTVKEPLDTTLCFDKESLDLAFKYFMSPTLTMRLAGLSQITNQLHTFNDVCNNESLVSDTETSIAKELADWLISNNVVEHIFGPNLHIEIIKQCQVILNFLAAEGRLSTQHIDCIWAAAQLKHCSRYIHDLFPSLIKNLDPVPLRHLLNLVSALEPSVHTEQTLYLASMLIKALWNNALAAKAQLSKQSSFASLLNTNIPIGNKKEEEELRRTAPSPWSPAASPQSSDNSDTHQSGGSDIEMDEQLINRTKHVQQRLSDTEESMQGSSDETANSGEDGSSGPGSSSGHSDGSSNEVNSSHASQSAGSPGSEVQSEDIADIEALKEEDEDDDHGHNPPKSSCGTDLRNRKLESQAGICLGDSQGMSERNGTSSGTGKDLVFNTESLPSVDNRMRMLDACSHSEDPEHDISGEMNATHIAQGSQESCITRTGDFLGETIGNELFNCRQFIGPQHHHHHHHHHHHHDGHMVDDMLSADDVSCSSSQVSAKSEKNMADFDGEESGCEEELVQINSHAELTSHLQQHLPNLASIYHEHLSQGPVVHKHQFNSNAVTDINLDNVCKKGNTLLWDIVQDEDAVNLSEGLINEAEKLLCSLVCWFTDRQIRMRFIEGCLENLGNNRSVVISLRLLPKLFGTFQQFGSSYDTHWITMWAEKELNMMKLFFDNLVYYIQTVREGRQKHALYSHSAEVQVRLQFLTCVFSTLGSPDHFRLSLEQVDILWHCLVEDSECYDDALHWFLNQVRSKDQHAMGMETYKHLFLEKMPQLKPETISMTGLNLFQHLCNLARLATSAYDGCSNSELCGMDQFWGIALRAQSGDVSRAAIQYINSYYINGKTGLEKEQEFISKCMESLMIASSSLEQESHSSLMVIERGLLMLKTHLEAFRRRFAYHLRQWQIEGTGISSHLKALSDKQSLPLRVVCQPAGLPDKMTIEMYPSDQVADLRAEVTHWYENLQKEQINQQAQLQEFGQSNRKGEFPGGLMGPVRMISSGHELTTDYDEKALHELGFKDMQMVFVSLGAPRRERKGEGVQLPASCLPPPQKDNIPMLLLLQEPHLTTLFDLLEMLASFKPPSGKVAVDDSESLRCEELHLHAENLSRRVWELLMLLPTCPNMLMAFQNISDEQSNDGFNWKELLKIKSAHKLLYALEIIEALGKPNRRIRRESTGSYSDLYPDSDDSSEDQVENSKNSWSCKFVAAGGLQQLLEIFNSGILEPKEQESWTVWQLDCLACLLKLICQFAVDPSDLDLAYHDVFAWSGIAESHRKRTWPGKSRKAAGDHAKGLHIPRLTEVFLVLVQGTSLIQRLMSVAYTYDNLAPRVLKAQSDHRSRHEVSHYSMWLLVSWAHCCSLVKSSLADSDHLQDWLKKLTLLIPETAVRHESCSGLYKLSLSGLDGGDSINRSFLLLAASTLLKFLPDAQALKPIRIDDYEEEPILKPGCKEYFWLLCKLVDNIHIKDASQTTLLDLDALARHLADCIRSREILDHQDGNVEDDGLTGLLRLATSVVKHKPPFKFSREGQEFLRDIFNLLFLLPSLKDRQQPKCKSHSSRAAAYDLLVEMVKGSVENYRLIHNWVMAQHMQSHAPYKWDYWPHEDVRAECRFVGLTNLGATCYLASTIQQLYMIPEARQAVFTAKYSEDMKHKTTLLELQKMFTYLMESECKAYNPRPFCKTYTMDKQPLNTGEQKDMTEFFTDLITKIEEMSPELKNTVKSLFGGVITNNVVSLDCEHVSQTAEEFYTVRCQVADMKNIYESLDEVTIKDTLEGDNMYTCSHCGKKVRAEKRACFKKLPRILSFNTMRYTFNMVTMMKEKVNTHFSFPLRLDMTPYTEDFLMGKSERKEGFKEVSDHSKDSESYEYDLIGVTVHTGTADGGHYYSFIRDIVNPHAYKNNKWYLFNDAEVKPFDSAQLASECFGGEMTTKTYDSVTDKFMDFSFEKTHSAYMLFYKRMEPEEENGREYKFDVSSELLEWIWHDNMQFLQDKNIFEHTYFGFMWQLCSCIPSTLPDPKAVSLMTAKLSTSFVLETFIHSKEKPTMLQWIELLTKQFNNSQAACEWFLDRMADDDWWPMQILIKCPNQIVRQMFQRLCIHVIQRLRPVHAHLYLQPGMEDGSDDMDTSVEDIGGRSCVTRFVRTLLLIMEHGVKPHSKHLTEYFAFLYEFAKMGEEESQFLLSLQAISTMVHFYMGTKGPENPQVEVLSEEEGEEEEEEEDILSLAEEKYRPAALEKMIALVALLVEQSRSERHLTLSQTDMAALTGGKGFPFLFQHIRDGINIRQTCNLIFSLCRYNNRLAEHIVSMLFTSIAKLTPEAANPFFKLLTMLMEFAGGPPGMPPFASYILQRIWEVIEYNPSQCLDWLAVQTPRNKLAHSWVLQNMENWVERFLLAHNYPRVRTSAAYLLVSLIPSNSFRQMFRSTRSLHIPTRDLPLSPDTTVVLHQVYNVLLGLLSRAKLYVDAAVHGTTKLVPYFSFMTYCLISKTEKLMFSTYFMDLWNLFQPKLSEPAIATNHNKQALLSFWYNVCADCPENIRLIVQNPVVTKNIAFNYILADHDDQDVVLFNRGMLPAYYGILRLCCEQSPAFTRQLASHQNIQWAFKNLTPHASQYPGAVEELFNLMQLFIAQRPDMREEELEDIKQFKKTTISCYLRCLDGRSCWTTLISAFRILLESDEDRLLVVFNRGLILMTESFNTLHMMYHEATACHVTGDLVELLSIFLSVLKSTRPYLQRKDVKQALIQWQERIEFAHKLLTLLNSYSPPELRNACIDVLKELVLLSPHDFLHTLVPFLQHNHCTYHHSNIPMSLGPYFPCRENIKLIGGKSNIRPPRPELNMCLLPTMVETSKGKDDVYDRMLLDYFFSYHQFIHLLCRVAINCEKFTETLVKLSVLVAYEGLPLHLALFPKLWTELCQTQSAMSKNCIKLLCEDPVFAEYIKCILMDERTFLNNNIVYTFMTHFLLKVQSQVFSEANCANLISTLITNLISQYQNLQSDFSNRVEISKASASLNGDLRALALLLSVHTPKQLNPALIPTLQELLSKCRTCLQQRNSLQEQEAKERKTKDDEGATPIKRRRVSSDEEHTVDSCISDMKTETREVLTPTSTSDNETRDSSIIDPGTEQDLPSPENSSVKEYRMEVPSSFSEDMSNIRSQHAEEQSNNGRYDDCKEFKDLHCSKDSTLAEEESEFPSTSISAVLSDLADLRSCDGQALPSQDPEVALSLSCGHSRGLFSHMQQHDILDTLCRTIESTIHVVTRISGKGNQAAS
Method in brief: (§1)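 The table lists average log2 ratios of fragment over vehicle, from an unpaired t-test on global-median-normalised Spectronaut label-free quantities. Proteins with ≥2 unique peptides were used. Samples were HEK293T lysate (495 µg) treated in triplicate with fragment at 200 µM or vehicle for 3 h, then with Biotin-Ahx-Ub-VS (0.5 µM final) for 1 h, with labelled DUBs NeutrAvidin-enriched and run by diaPASEF LC-MS/MS.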

[2] = molecular target: T1, USP36 (UniProt Q9P275)
T1 sequence (whole entry): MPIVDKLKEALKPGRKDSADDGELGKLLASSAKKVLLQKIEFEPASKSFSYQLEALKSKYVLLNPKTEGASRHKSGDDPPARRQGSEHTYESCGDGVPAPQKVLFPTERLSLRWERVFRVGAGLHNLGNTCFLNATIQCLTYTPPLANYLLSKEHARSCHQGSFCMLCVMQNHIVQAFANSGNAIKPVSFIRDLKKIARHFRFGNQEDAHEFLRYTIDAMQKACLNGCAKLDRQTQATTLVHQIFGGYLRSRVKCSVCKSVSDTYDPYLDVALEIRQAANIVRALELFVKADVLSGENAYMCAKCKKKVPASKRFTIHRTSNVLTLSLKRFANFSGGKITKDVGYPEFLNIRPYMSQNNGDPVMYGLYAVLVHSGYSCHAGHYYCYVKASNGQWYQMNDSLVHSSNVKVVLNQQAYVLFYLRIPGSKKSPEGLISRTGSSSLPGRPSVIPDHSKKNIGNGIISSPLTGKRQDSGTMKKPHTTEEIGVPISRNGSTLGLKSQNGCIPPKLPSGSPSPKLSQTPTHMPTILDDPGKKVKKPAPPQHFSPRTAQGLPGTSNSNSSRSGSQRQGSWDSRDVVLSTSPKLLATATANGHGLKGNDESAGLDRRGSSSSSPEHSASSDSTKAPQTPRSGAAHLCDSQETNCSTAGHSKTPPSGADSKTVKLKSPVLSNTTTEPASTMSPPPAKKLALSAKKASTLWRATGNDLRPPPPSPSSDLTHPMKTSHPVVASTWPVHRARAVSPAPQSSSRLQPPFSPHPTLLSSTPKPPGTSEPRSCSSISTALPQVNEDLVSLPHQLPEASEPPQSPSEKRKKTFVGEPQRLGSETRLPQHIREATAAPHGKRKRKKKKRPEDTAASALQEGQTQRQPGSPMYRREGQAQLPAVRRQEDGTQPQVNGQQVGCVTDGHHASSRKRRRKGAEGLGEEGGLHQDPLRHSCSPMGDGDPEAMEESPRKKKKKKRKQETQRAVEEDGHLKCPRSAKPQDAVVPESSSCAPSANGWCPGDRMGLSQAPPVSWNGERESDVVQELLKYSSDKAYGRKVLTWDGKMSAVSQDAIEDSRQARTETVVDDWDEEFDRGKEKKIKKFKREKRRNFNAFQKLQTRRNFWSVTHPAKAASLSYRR
Method in brief: as §1

[3] = molecular target: T2, USP38 (UniProt Q8NB14)
T2 sequence (whole entry): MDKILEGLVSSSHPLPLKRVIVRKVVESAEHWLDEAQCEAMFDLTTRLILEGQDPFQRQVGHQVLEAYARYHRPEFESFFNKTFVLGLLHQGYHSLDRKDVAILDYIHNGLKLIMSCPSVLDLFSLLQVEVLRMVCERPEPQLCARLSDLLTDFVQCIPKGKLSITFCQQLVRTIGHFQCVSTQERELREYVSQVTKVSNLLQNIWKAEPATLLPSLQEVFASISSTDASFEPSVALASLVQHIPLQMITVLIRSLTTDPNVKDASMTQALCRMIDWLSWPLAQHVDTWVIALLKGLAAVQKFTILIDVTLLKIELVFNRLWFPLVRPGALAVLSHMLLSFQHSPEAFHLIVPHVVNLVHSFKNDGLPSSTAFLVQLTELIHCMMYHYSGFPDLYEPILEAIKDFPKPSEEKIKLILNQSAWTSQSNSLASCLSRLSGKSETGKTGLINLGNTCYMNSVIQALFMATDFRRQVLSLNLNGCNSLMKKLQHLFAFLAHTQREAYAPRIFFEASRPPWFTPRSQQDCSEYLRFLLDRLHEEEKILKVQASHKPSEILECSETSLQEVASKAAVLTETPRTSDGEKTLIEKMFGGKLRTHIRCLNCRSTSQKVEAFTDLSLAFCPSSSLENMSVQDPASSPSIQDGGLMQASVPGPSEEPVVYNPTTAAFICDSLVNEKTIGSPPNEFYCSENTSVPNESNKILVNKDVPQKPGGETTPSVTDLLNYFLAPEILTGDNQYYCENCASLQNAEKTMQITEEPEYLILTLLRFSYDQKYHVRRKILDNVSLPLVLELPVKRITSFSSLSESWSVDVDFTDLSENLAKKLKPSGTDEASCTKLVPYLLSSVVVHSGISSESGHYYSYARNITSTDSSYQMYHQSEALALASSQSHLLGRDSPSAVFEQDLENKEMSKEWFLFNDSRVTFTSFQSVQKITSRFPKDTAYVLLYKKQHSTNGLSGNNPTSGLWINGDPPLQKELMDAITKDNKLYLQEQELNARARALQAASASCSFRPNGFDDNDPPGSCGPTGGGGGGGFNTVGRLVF
Method in brief: as §1

[4] = molecular target: T3, USP39 (UniProt Q53GS9)
T3 sequence (whole entry): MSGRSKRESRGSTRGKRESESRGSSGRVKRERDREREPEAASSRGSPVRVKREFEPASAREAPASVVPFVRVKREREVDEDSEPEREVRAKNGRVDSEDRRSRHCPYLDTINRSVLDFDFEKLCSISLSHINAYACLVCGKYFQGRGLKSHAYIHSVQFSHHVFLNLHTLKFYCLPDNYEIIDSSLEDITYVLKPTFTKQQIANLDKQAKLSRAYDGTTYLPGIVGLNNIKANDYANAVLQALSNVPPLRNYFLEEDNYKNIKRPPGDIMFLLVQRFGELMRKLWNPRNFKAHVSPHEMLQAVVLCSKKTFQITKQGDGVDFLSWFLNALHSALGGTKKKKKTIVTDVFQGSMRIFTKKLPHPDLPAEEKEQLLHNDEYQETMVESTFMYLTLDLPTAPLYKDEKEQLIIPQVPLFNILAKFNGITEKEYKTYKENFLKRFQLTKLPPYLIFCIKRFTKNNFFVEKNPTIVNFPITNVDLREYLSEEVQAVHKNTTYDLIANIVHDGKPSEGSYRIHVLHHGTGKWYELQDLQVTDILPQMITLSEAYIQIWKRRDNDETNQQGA
Method in brief: as §1

[5] = molecular target: T4, USP4 (UniProt Q13107)
T4 sequence (whole entry): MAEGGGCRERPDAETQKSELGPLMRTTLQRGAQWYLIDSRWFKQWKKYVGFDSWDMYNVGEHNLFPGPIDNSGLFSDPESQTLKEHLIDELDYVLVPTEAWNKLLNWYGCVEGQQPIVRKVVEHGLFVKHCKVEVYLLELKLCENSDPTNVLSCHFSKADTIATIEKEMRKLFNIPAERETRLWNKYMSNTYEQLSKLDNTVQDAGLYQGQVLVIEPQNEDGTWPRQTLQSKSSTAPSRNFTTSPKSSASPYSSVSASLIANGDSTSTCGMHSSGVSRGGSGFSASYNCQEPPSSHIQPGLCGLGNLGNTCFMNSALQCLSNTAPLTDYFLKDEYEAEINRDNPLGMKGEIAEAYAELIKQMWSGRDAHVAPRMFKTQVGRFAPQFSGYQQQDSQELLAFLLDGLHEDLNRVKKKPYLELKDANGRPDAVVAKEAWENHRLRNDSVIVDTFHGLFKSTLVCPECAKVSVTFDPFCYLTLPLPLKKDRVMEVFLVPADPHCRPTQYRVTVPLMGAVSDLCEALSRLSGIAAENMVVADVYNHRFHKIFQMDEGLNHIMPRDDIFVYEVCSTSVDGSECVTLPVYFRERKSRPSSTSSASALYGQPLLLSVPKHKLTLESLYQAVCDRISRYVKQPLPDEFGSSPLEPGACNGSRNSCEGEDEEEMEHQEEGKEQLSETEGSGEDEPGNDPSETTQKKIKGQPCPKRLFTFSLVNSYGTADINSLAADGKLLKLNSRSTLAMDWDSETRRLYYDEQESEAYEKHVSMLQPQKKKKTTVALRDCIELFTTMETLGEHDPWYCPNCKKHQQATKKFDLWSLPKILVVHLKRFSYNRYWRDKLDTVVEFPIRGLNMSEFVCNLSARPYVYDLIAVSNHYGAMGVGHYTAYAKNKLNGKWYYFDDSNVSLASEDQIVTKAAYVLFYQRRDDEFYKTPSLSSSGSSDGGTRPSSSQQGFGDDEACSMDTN
Method in brief: as §1

Measured: log2 ratio of Biotin-Ahx-Ub-VS probe labelling

O=C(CCl)N1CCC(=C(F)CO)C1
inactive: [1] 0.0842 | [2] -0.125 | [3] 0.0909 | [4] 0.212 | [5] 0.218
